HP1b chromo inh: HTS for Inhibitors of HP1-beta Chromodomain Interactions with Methylated Histone Tails. Potency, µM (highest dose often 114 µM), inactives show at the highest dose activity change, negative = inhibition, actives largely listed as inhibitors. AID 540317, 2011. 390,000 tested, 0.56% active. AlphaScreen HP1-beta / biotin-H3K9me3 peptide binding; note: nearly all actives have a fitted effect of over 70% in size
Target sequence (P83916 whole entry, looked up): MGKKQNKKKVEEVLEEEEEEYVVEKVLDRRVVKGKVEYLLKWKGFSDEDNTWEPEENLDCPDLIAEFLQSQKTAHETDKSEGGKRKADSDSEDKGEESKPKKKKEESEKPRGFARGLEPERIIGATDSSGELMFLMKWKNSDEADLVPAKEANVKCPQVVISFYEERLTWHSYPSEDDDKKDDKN
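HP1-beta protein (50 nM final) preincubated 30 min at room temperature with biotinylated H3(1-18)K9me3 peptide (50 nM) in PBS pH 7.4, 0.01% Tween-20, then compound added for 30 min. AlphaScreen streptavidin donor/nickel chelate acceptor beads (10 ug/mL final), 30 min dark, luminescence read.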
PLK1 PBD block: qHTS for Inhibitors of PLK1-PDB (polo-like kinase 1 - polo-box domain): Primary Screen. Serine/threonine-protein kinase PLK1 (Homo sapiens), P53350. Plk1 PBD binding of FITC phosphopeptide, fluorescence polarization. Potency, µM, for the others: max response, negative = inhibition, usual class: inhibitors. 360,000 tested, 2.8% active; note: series mostly up to about 57 µM; % is set by controls: 0 for no effect and ±100 for the full control effect; nearly all actives have a fitted effect of over 65% in size
BAZ2B block: qHTS Assay for Inhibitors of BAZ2B. AlphaScreen BAZ2B-H3K14Ac peptide displacement. AID 504333, 2011. Bromodomain adjacent to zinc finger domain protein 2B (Homo sapiens), Q9UIF8. Potency, µM (series often up to 114 µM), for the others: at the top dose activity change, negative = inhibition, most hits filed as inhibitors. 360,000 tested, 4.4% active; note: % is set by controls: 0 for no effect and ±100 for the full control effect; nearly all actives have a fitted effect of over 60% in size
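Multi-concentration screen (max 110 uM) measuring displacement of acetylated histone H3 peptide from BAZ2B by AlphaScreen, using 50 nM protein, 50 nM peptide and 10 ug/mL streptavidin donor plus Ni-chelate acceptor beads.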
JMJD2A Tudor inh: qHTS Assay for Inhibitors of JMJD2A-Tudor Domain | Lysine-specific demethylase 4A (Homo sapiens), O75164 | AlphaScreen JMJD2A-Tudor / H3K4me3 peptide binding | Potency, µM (titrated, usually from 114 µM), without a hit: at the highest dose activity change, negative = inhibition, most hits filed as inhibitors | 390,000 tested, 4.4% active; note: % is set by controls: 0 for no effect and ±100 for the full control effect; nearly all actives have a fitted effect of over 50% in size
G9a inh: qHTS Assay for Inhibitors of Histone Lysine Methyltransferase G9a. Histone-lysine N-methyltransferase EHMT2 (Homo sapiens), Q96KQ7. G9a H3K9 monomethylation, AlphaScreen, 2 h. Potency, µM (highest dose often 102 µM), inactives show top-dose activity, negative = inhibition, hits mostly inhibitors. 350,000 tested, 8.8% active; note: % is set by controls: 0 for no effect and ±100 for the full control effect; nearly all actives have a fitted effect of over 75% in size
Target sequence (Q96KQ7 913-1193 limits assumed): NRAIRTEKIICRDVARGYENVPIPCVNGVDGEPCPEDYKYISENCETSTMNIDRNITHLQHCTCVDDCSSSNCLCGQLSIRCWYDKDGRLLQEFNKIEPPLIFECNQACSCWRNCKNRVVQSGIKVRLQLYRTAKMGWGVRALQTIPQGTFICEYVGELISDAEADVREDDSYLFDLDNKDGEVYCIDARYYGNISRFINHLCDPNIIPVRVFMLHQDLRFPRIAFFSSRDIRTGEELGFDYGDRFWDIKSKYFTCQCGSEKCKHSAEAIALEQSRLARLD
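Compounds were preincubated with 20 nM G9a for 15 min, after which biotinylated H3K9 peptide (500 nM) and SAM (20 uM) started a 2 h room-temperature reaction. Monomethylated product was quantified by antibody-based AlphaScreen chemiluminescence.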
Sfp inh: qHTS Assay for Inhibitors of Bacillus subtilis Sfp phosphopantetheinyl transferase (PPTase); 4'-phosphopantetheinyl transferase ffp (Bacillus subtilis), Q9F4F7; Biochemical Sfp PPTase activity, qHTS; Potency, µM, for the others: largest response in the series, negative = inhibition, hits mostly inhibitors; 310,000 tested, 3.5% active; AID 1490, 2009;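 note: the enzyme is Sfp with the accession as filed and its product quenches rhodamine fluorescence; 0% = enzyme reaction without inhibitor and -100% = no enzyme wells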
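With Hepes-Na pH 7.6 buffer containing 10 mM MgCl2, Sfp (15 nM) modified BHQ-2-YbbR (12.5 uM) using rhodamine-CoA (5 uM). Two reads 30 minutes apart at 525/598 nm yielded each well's rate.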
* hit, by the source's call; ? = inconclusive; . = no result shown; [ ] = remark or other dose. Sampled rows, rich in hits. Any-hit rate of the full collection: about 12%. Calls come from the whole dose curve; as a rule, active = well fitted curve in the direction sought with a large enough effect; inconclusive = small, poorly fitted or top-dose-only effect, or another doubt; inactive = no such curve, though single readings can be large; an effect the other way counts as inactive or inconclusive. Potency is the fitted concentration of half-maximal effect.

SMILES	HP1b chromo inh	PLK1 PBD block	BAZ2B block	JMJD2A Tudor inh	G9a inh	Sfp inh
COC(=O)c1c(NC(=O)c2ccccc2)sc(Cc2ccccc2)c1C	108.3%	-2.1%	50.6%	47.8%	29.2%[59 µM]	-2.2%
Cc1nnc(SCc2nc3ccccc3s2)n1-c1ccccc1	23.9%	-14.8%	-3.3%	-10.5%	-23.6%[59 µM]	-1.0%
Nc1ccc2cccc(O)c2c1	?	?	.	28.2µM*	.	.
Cc1cc([N+](=O)[O-])nn1Cc1ccc(C(=O)N/N=C/c2ccc(N(C)C)cc2)cc1	-5.2%	0.2%	-30.9%	-16.3%	.	6.3%
CC(C)C[C@@H](CC(=O)N[C@@H](CCC(=O)O)CC(=O)O)NC(=O)[C@@H]1CCCC[C@H]1NC(=O)C[C@H](CCCN)NC(=O)C[C@H](CO)NC(=O)[C@@H]1CNCC[C@H]1N	.	.	.	.	.	-18.4%
CC(C)Nc1ccc(-c2nc(-c3ccco3)no2)cc1[N+](=O)[O-]	46.3%	.	-26.8%	1.7%	-35.9%[59 µM]	.
COCCN1C(=O)C(=O)/C(=C(/O)c2ccc(S(=O)(=O)N3CCOCC3)cc2)C1c1cccc(OC)c1 (stereo unspecified)	47.0%	-9.0%	-3.7%[57.1 µM]	-14.9%	70.8µM*	-20.1%
CC1=NN(c2ccccc2)C(=O)/C1=C\c1cc(C)n(C)c1C	-16.9%	-10.6%	?	-23.8%	?	-4.0%
CC1CCCN(CCCNS(=O)(=O)c2cc(Br)cc3c2N(C(=O)C2CC2)CC3)C1 (stereo unspecified)	24.1%	0.3%	3.5%	-1.7%	25.6%[59 µM]	1.1%
CC(=O)NNC(=S)Nc1cccc(F)c1	18.6%	-12.6%	0.0%	-4.1%	12.6µM*	5.0%
Cc1cc([N+](=O)[O-])c2c(c1C)C1C=CCC1C(c1ccccn1)N2 (stereo unspecified)	.	.	.	.	28.2µM*	?
CCC(C)c1ccccc1N1CC(C(=O)Nc2cccc(S(=O)(=O)N3CCOCC3)c2)CC1=O (stereo unspecified)	21.4%	-3.8%	-17.0%	-12.5%	3.5%	10.9%
COc1ccccc1CNC(=O)CN(C)S(=O)(=O)c1ccc2c(c1)n(C)c(=O)c(=O)n2C	23.9%	-6.5%	-3.5%	-12.4%	1.0%	17.0%
COC(=O)c1ccc(-c2ccc(/C=N/N3C(=O)C4C5C=CC(CC5)C4C3=O)o2)cc1 (stereo unspecified)	4.6%	-9.6%	-28.1%	-4.0%	.	15.2%
O=C(Nc1ncn[nH]1)c1ccccc1O	42.3%	0.4%	79.4µM*	-27.0%	-0.1%[59 µM]	13.5%
CCCCNC(=S)NCc1ccc2[nH]c(C)cc2c1	-19.0%	2.6%	?	?	?	2.8%
COc1ccc(C(=O)/C(=C/c2cccs2)c2nc3ccccc3o2)cc1	?	26.7µM*	-32.9%	44.7µM*	?	-6.5%
CCOc1ccc2cc(-c3nnc(Nc4ccccc4F)s3)c(=O)oc2c1	16.1%	.	3.7%	-13.4%	20.5%[59 µM]	.
COc1ccc(Cl)cc1NC(=O)CN(C1CCCCC1)S(C)(=O)=O	-13.0%	29.9µM*	2.7%	?	-42.8%[12.7 µM]	-3.3%
Cc1ccc(CNC(=O)C23CN(Cc4ccccc4)CC2C(c2cccc([N+](=O)[O-])c2)=NO3)cc1 (stereo unspecified)	-2.7%	-13.4%	-4.7%	?	?	-8.9%
Oc1cccc(C=Nc2cccc3ccccc23)c1O	?	-11.4%	44.7µM*	14.1µM*	.	12.6µM*
COC(=O)c1c(-c2cccs2)csc1NC(=O)c1ccc(C(C)C)cc1	-12.3%	.	-0.9%	-0.3%	2.82µM*	.
O=C(/C=C/c1ccc(Br)cc1)c1ccc(NC2=NCCCS2)cc1	-15.2%	-10.9%	?	?	?	39.8µM*
COc1ccccc1CCNC(=O)CCSc1nc(-c2ccco2)cc(C(F)(F)F)n1	42.1%	-7.6%	11.5%	-2.9%	18.9%[59 µM]	56.2µM*
Cc1[nH]c2ccc(C(=O)OC(C)C(=O)NC3CCCCC3C)cc2c1C (stereo unspecified)	46.9%	-0.3%	-5.8%	-11.3%	10.1%[12.7 µM]	.
SMILES	HP1b chromo inh	PLK1 PBD block	BAZ2B block	JMJD2A Tudor inh	G9a inh	Sfp inh
COc1cccc(N=Cc2c[nH][nH]c2=O)c1	-10.8%	26.7µM*	-8.9%	56.2µM*	.	14.4%
CCOC(=O)c1c(C)[nH]c(C(=O)COc2ccc3ccc(=O)oc3c2)c1C	-9.1%	2.0%	.	-23.2%	.	.
COc1ccc(-n2nnnc2/C=C\Nc2ccc(C)cc2)cc1	32.0%	-10.4%	-0.5%	-7.9%	-33.4%	-10.1%
Cc1ccc(Nc2c(-c3c[nH]c4ccccc34)nc3cc(C)ccn23)cc1	?	.	?	25.1µM*	?	.
CCS(=O)(=O)Nc1ccc(Cc2ccc(NS(=O)(=O)CC)cc2)cc1	18.9%	-14.0%	7.0%	-7.1%	50.1µM*	-30.0%
COc1ccccc1N1CCN(C2CCCN(C(=O)c3ccsc3)C2)CC1 (stereo unspecified)	18.3%	-8.4%	.	0.7%	.	.
COc1ccc(CN2C(=O)N(c3ccccc3)C(=O)C2c2ccccc2)cc1COc1ccc(NC(C)=O)cc1 (stereo unspecified)	13.2%	.	.	-28.6%	.	.
CNc1ccccc1C(=O)N1CCc2c([nH]c3ccccc23)C1=O	.	.	.	.	.	12.9%
Cc1cc(C)n(CCc2nc3c4ccccc4nc(N4CCN(c5ccc(F)cc5)CC4)n3n2)n1	10.6%	.	2.7%	-10.2%	-0.8%[59 µM]	.
S=c1[nH]ncn1NCc1ccc(Cl)cc1Cl	27.5%	-10.0%	-3.5%	31.6µM*	2.82µM*	-23.6%
Cc1cc(NC(=O)CSc2nc3ccc(Cl)cc3[nH]2)no1	39.5%	-3.3%	10.8%	-14.5%[57.1 µM]	9.5%	6.9%
COC(=O)/C=C1\OC(c2ccccc2)=CC1=O	.	.	?	.	3.98µM*	20µM*
Cc1c2n(c3ccccc13)CCN(C)C2	20.6%	-0.5%	-1.5%	22.4µM*	-11.3%[2.33 µM]	.
COc1ccc(NC(=O)CSc2oc(-c3cccs3)nc2S(=O)(=O)c2ccc(Br)cc2)c(OC)c1	14.5%	.	-35.3%	-18.4%	?	.
COc1ccc(Oc2ncc3ncc(=O)n(C[C@H]4CCCO4)c3n2)cc1	.	.	.	.	2.3%[12.7 µM]	-12.1%
COc1ccc(OC)c(C2C(C(=O)c3ccc(C)o3)=C(O)C(=O)N2c2cc(C)on2)c1 (stereo unspecified)	-7.9%	23.8µM*	-33.5%	?	50.1µM*	?

Screening data deposited in PubChem BioAssay by National Center for Advancing Translational Sciences (NCATS).
